Assay results published in the supplement of paper PMC12645437, “Orthogonal IMiD-Degron Pairs Induce Selective Protein Degradation in Cells” (ACS Chemical Biology, 2025).
The full ranking holds about 8,300 sequences; the median of “log2 fold change of degron read counts, EGFP-low vs EGFP+ sorted cells (limma voom), compound-induced degradation” is about -1.1, and the highest 2% start at about 3.2. What follows is part of a selection rich in the highest values, with near analogues and random picks from the rest.

T1: CRBN, Q96SW2
T1 chain: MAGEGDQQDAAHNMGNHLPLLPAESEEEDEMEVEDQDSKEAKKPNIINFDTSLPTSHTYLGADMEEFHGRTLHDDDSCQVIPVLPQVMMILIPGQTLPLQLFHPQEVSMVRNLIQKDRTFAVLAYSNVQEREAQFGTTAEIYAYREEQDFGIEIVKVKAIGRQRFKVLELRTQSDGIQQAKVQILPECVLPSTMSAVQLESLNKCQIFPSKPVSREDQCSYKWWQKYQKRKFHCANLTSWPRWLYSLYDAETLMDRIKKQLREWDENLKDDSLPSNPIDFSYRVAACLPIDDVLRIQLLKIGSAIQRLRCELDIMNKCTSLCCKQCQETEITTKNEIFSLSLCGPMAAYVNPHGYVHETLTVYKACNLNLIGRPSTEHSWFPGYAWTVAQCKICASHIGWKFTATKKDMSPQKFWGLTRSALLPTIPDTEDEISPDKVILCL


Target: T1, CRBN, Q96SW2
Test: log2 fold change of degron read counts, EGFP-low vs EGFP+ sorted cells (limma voom), compound-induced degradation; higher = more compound-induced degradation of the degron-EGFP fusion; degrons are variants of IKZF1/3 zinc finger 2; compound dose not given here
Settings: Jurkat, 18 h
[1] = compound: compound 19 (5-tert-butyl-thalidomide)
[2] = compound: compound 22 (5-morpholino-thalidomide)
[3] = compound: compound 33 (diphenyl IMiD analogue)
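Further: pooled lentiviral library of zinc finger degron-EGFP fusions in mCherry-positive Jurkat cells, FACS-sorted after compound exposure, with degron abundance counted by next-generation sequencing.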

Sequence | log2 fold change of degron read counts [1] | log2 fold change of degron read counts [2] | log2 fold change of degron read counts [3] | log2 fold change of degron read counts (compound: thalidomide)
FGCPQCGALFTQKGNLLRHIKL [46F_47G_49P_50Q_52G_53A_54L_55F_67L_, Q9UKT9] | 0.741 | -1.93 | 1.28 | -2.08
FSCDICGAKFTQKGNLLRHIKL [46F_47S_49D_50I_52G_53A_54K_55F_67L_, Q9UKT9] | 1.91 | 1.04 | -1.63 | 0.394
FRCPVCGAVFTQKGNLLRHIKL [46F_47R_49P_50V_52G_53A_54V_55F_67L_, Q9UKT9] | -1.2 | -0.699 | 1.54 | 1.18
FKCSVCGHMFTQKGNLLRHIKL [46F_47K_49S_50V_52G_53H_54M_55F_67L_, Q9UKT9] | -3.17 | -3 | -3.02 | -2.7
LICNQCGFDCTQKGNLLRHIKL [46L_47I_49N_50Q_52G_53F_54D_55C_67L_, Q9UKT9] | -3.41 | -3.2 | -2.9 | -2.97
FYCDICGAMFTQKGNLLRHIKL [46F_47Y_49D_50I_52G_53A_54M_55F_67L_, Q9UKT9] | 2.46 | 1.99 | 0.476 | -1.55
FRCNQCGHNFTQKGNLLRHIKL [46F_47R_49N_50Q_52G_53H_54N_55F_67L_, Q9UKT9] | -2.02 | -3.14 | -2.79 | -2.26
FRCDVCGAPFTQKGNLLRHIKL [46F_47R_49D_50V_52G_53A_54P_55F_67L_, Q9UKT9] | 2.07 | 3.3 | 3.21 | 2.88
FQCNVCGAPFTQKGNLLRHIKL [46F_47Q_49N_50V_52G_53A_54P_55F_67L_, Q9UKT9] | 0.618 | 2.01 | 0.742 | 2.69
FFCPVCGAPFTQKGNLLRHIKL [46F_47F_49P_50V_52G_53A_54P_55F_67L_, Q9UKT9] | 3.53 | 2.84 | 2.23 | 1.5
FQCDVCGAPFTQKGNLLRHIKL [46F_47Q_49D_50V_52G_53A_54P_55F_67L_, Q9UKT9] | 0.996 | 2.11 | -0.0653 | 2.48
FGCDVCGAPFTQKGNLLRHIKL [46F_47G_49D_50V_52G_53A_54P_55F_67L_, Q9UKT9] | -1.15 | -2.27 | -2.07 | -2.21
FFCDVCGAPFTQKGNLLRHIKL [46F_47F_49D_50V_52G_53A_54P_55F_67L_, Q9UKT9] | 2.96 | 1.95 | 0.307 | -0.766
FLCNVCGAPFTQKGNLLRHIKL [46F_47L_49N_50V_52G_53A_54P_55F_67L_, Q9UKT9] | -0.289 | 0.405 | 1.47 | 1.32
FRCPVCGAPFTQKGNLLRHIKL [46F_47R_49P_50V_52G_53A_54P_55F_67L_, Q9UKT9] | 3.29 | 3.62 | 3.27 | 3.51
FRCNVCGAPFTQKGNLLRHIKL [46F_47R_49N_50V_52G_53A_54P_55F_67L_, Q9UKT9] | 2.26 | 2.96 | 2.94 | 2.77
FVCDVCGAPFTQKGNLLRHIKL [46F_47V_49D_50V_52G_53A_54P_55F_67L_, Q9UKT9] | -0.0613 | 2.93 | 1.05 | 2.09
FQCPVCGAPFTQKGNLLRHIKL [46F_47Q_49P_50V_52G_53A_54P_55F_67L_, Q9UKT9] | 3.11 | 3.34 | 2.34 | 3.87
FFCNVCGAPFTQKGNLLRHIKL [46F_47F_49N_50V_52G_53A_54P_55F_67L_, Q9UKT9] | 2.8 | 1.44 | 0.47 | -0.472
FNCEICGALFTQKGNLLRHIKL [46F_47N_49E_50I_52G_53A_54L_55F_67L_, Q9UKT9] | 0.13 | -1.53 | -0.743 | -1.13
FDCEICGAYFTQKGNLLRHIKL [46F_47D_49E_50I_52G_53A_54Y_55F_67L_, Q9UKT9] | -0.0199 | -1.26 | -0.229 | -0.2
FTCNICGAMFTQKGNLLRHIKL [46F_47T_49N_50I_52G_53A_54M_55F_67L_, Q9UKT9] | -1.09 | -0.0854 | 0.875 | 0.88
FDCNQCGHNFTQKGNLLRHIKL [46F_47D_49N_50Q_52G_53H_54N_55F_67L_, Q9UKT9] | -2.11 | -2.61 | -2.32 | -2.04
FFCNQCGRDFTQKGNLLRHIKL [46F_47F_49N_50Q_52G_53R_54D_55F_67L_, Q9UKT9] | -2.83 | -3.38 | -3.07 | -2.85
FGCNQCGHIFTQKGNLLRHIKL [46F_47G_49N_50Q_52G_53H_54I_55F_67L_, Q9UKT9] | -1.45 | -1.99 | -2.4 | -1.44
FVCPQCGASFTQKGNLLRHIKL [46F_47V_49P_50Q_52G_53A_54S_55F_67L_, Q9UKT9] | -1.71 | 0.559 | 0.703 | 1.25
FMCEICGANFTQKGNLLRHIKL [46F_47M_49E_50I_52G_53A_54N_55F_67L_, Q9UKT9] | -0.123 | 0.396 | 2.76 | 1.56
LCCNQCGFFCTQKGNLLRHIKL [46L_47C_49N_50Q_52G_53F_54F_55C_67L_, Q9UKT9] | -1.18 | -1.17 | -1.27 | -0.874
